# Key:
# Test in all cases: DAPPL (digital affinity profiling via proximity ligation, sequencing); 10 mM Tris-HCl pH 7.5, 50 mM NaCl, 1 mM DTT, 4% glycerol, room temperature, 30 min; GST-TFs on glutathione beads, 16-mer random dsDNA library, 0.1% formaldehyde crosslink after washing; high values mean tight binding
# Details in all cases: protein: recombinant; tags: N-terminal GST; dsDNA, one strand shown
# FLI1 = biological target: T1, FLI1 (Homo sapiens, UniProt Q01543 1-452)
# T1 sequence: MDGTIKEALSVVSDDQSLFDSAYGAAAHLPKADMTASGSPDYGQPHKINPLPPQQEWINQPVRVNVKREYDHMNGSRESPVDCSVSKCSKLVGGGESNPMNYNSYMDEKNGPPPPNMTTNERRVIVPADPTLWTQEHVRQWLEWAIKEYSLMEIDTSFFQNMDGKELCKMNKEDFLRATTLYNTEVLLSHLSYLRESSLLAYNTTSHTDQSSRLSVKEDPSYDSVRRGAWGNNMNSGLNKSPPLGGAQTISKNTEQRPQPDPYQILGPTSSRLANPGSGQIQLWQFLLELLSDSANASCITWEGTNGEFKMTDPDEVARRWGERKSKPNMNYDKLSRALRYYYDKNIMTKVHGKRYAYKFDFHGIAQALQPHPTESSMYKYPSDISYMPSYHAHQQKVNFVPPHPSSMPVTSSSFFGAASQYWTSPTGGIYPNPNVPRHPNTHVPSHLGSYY
# Procedure, shortened: (§1)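 Binding signal is defined as a hexamer's read frequency for one factor over its frequency for the tag-only sample. To obtain reads, GST-fused human transcription factors were expressed in yeast, captured on glutathione beads, barcoded with DNA and pooled with that sample. Pools met 200 nmole of a 16-mer random double-stranded DNA library in Tris/NaCl/DTT/glycerol buffer for 30 min at room temperature before washing, 0.1% formaldehyde crosslinking, proximity ligation (BsaI/T4 ligase, 1 h, 37 °C), PCR and Illumina NextSeq500 sequencing.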
# ERG = biological target: T2, ERG (Homo sapiens, UniProt P11308 1-479)
# T2 sequence: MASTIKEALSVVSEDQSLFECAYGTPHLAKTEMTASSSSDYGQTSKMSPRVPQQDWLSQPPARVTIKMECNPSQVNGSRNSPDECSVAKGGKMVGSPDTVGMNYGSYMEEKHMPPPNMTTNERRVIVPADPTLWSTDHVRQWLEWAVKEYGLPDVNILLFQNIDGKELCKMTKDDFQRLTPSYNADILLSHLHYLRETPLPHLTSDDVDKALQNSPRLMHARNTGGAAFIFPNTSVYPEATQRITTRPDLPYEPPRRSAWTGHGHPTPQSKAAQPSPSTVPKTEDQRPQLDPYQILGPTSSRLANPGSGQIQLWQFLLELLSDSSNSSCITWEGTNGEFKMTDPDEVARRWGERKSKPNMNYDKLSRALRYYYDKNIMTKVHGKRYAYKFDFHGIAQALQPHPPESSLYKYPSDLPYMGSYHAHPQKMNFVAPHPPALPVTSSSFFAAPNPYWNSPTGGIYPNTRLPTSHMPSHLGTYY
# Procedure, shortened: as §1
# SPI1 = SPI1 (Homo sapiens, UniProt P17947 1-270)
# Procedure, shortened: as §1
# SPIB = SPIB (Homo sapiens, UniProt Q01892 1-262)
# Sequence of SPIB (Q01892 whole entry): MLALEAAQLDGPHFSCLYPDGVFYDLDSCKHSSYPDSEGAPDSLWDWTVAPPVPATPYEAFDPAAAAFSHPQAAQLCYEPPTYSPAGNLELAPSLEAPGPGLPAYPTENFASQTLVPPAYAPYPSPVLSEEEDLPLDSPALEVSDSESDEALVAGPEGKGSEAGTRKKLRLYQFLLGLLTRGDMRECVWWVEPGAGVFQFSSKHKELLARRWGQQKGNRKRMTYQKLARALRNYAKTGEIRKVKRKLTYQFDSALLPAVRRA
# Procedure, shortened: as §1
# ELK3 = biological target: T3, ELK3 (Homo sapiens, UniProt P41970 1-407)
# T3 sequence: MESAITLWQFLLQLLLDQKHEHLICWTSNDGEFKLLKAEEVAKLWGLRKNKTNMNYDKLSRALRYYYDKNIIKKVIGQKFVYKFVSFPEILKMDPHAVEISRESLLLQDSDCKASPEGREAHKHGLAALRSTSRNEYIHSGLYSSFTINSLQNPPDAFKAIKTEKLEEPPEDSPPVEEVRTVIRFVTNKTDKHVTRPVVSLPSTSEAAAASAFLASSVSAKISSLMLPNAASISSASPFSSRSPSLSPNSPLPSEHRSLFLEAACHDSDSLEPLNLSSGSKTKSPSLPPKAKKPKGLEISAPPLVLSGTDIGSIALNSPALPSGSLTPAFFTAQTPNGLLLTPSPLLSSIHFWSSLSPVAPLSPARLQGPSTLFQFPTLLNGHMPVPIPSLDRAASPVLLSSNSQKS
# Procedure, shortened: as §1
# FEV = biological target: T4, FEV (Homo sapiens, UniProt Q99581 1-238)
# T4 sequence: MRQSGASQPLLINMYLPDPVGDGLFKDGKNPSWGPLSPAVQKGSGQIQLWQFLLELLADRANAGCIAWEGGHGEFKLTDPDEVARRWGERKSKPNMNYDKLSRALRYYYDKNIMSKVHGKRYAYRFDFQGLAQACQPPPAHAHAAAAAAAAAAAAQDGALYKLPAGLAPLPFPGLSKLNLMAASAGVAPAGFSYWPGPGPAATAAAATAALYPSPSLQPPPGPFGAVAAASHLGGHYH
# Procedure, shortened: as §1
# ETV5 = ETV5 (Homo sapiens, UniProt P41161 1-510)
# Sequence of ETV5 (P41161 whole entry): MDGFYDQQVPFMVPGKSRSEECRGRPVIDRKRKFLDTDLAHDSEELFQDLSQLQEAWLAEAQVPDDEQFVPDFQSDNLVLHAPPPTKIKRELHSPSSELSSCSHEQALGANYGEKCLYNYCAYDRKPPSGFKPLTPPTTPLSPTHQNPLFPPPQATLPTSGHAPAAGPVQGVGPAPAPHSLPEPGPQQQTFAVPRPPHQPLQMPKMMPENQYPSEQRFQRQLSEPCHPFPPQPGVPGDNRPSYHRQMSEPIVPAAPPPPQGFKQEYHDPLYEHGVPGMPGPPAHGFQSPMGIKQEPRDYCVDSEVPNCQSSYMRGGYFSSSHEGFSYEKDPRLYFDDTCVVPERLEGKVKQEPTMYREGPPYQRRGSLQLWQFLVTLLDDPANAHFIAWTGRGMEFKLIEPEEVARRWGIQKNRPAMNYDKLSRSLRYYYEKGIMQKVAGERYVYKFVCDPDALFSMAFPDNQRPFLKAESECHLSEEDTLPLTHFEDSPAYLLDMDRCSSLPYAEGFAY
# Procedure, shortened: as §1
# SPIC = biological target: T5, SPIC (Homo sapiens, UniProt Q8N5J4 1-248)
# T5 sequence: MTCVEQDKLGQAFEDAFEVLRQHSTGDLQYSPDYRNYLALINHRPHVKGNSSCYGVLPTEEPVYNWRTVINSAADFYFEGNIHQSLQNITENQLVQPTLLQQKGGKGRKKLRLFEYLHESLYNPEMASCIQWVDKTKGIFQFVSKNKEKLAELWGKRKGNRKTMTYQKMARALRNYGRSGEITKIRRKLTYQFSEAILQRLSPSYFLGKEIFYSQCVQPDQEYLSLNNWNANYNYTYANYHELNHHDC
# Procedure, shortened: as §1
# ELF4 = ELF4 (Homo sapiens, UniProt Q99607 1-663)
# Sequence of ELF4 (Q99607 whole entry): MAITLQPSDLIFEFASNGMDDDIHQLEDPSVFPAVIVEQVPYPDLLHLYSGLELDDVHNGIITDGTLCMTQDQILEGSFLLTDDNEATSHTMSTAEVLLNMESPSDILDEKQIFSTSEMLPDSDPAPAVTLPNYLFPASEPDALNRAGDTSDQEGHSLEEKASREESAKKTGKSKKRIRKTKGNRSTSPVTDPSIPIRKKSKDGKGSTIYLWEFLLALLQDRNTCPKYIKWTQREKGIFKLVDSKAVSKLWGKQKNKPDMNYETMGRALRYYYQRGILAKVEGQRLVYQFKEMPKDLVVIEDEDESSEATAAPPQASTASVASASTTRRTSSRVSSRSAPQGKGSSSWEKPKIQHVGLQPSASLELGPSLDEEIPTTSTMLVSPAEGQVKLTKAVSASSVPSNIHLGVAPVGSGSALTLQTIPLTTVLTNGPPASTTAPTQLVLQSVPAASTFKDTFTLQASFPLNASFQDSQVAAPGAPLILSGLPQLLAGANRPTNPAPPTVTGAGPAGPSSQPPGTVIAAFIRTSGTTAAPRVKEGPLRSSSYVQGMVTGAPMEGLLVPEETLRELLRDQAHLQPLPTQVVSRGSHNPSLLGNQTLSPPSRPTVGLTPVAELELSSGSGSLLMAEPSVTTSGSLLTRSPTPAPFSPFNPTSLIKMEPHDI
# Procedure, shortened: as §1
# ETV1 = ETV1 (Homo sapiens, UniProt P50549 1-477)
# Sequence of ETV1 (P50549 whole entry): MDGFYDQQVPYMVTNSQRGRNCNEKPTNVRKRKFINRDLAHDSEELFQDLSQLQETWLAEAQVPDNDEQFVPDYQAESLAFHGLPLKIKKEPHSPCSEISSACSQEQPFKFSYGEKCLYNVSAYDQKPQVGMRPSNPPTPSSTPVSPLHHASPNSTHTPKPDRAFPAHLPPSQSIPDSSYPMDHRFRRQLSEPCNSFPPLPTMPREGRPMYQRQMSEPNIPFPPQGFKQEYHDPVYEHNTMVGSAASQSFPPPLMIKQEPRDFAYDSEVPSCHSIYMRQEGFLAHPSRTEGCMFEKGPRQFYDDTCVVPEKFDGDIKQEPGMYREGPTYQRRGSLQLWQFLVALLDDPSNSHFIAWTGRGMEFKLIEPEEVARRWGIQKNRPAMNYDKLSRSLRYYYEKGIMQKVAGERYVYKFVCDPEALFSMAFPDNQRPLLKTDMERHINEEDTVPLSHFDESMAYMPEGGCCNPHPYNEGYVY
# Procedure, shortened: as §1
# ETV3L = biological target: T6, ETV3L (Homo sapiens, UniProt Q6ZN32 1-361)
# T6 sequence: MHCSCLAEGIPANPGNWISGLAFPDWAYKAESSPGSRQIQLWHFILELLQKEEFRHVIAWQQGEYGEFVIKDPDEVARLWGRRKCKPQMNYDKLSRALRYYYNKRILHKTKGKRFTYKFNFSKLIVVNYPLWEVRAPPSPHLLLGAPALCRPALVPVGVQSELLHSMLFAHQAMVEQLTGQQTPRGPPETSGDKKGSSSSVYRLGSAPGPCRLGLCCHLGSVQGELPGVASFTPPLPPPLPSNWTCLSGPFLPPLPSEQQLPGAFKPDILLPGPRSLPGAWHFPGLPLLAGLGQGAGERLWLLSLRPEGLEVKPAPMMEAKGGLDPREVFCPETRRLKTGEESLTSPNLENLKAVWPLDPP
# Procedure, shortened: as §1
# ETV3 = biological target: T7, ETV3 (Homo sapiens, UniProt P41162-2 1-143)
# T7 sequence: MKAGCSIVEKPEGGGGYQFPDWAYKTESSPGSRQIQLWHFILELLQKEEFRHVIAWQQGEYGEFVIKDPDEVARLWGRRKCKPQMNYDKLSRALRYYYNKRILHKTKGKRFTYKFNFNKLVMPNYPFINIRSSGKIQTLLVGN
# Procedure, shortened: as §1
# ETV6 = ETV6 (Homo sapiens, UniProt P41212 1-452)
# Sequence of ETV6 (P41212 whole entry): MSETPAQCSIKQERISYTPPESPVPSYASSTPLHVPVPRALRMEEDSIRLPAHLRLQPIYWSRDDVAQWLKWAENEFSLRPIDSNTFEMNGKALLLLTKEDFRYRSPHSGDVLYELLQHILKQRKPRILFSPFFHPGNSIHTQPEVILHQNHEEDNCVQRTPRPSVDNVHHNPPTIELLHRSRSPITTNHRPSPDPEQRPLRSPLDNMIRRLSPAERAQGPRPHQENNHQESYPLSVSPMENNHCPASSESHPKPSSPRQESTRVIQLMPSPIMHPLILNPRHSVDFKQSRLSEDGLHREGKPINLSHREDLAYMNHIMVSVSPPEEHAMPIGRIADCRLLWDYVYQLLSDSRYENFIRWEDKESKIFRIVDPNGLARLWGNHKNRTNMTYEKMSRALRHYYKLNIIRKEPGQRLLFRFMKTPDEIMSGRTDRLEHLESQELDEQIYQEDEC
# Procedure, shortened: as §1
# ELK1 = biological target: T8, ELK1 (Homo sapiens, UniProt P19419 1-428)
# T8 sequence: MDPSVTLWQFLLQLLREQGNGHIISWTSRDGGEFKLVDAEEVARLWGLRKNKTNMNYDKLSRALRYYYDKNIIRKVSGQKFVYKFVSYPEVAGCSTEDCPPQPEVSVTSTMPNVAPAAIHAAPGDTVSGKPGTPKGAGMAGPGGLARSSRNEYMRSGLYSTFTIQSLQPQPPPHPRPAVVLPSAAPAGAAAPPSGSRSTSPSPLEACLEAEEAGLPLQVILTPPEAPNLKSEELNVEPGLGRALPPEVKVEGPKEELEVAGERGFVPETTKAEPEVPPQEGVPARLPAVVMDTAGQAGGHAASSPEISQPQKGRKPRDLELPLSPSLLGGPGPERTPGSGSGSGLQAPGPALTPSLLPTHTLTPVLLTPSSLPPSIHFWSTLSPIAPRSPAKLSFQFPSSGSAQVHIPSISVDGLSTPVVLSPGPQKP
# Procedure, shortened: as §1
# GABPA = biological target: T9, GABPA (Homo sapiens, UniProt Q06546 1-454)
# T9 sequence: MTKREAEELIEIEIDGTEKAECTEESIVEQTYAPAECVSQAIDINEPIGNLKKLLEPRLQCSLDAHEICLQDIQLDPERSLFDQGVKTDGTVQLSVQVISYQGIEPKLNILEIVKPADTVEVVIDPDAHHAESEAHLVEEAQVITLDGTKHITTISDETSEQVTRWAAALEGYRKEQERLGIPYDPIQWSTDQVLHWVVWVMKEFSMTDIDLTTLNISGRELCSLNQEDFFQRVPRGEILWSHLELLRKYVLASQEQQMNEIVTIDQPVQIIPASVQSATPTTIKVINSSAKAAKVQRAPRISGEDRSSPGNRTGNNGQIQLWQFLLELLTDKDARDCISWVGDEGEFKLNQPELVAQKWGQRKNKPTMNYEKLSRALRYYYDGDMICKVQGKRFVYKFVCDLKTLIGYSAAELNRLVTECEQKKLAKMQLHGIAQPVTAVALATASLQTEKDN
# Procedure, shortened: as §1
# EHF = biological target: T10, EHF (Homo sapiens, UniProt Q9NZC4 1-300)
# T10 sequence: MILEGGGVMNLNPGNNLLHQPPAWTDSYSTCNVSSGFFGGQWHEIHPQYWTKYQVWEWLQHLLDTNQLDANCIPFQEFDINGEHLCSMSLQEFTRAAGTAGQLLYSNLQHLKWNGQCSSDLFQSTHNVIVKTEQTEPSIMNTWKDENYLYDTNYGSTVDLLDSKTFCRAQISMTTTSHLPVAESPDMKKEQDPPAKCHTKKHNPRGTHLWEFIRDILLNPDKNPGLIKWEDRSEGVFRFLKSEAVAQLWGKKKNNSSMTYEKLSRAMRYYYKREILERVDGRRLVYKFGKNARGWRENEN
# Procedure, shortened: as §1
# ERF = biological target: T11, ERF (Homo sapiens, UniProt P50548 1-548)
# T11 sequence: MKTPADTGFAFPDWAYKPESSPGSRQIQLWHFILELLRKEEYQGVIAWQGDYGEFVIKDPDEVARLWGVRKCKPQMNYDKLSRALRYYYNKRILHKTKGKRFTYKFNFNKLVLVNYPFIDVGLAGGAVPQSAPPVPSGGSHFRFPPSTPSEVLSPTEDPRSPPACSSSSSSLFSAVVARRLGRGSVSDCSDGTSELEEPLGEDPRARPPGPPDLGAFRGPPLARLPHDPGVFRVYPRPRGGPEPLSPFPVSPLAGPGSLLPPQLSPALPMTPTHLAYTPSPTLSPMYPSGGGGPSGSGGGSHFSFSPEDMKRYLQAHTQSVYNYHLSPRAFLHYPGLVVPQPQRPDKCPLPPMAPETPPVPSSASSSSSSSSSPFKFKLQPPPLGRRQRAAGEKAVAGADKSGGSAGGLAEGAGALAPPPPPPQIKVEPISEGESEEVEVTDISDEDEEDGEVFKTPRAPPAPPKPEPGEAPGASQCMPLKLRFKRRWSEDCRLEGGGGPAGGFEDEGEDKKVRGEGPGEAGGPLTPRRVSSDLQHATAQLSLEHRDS
# Procedure, shortened: as §1
# ETS2 = biological target: T12, ETS2 (Homo sapiens, UniProt P15036 1-469)
# T12 sequence: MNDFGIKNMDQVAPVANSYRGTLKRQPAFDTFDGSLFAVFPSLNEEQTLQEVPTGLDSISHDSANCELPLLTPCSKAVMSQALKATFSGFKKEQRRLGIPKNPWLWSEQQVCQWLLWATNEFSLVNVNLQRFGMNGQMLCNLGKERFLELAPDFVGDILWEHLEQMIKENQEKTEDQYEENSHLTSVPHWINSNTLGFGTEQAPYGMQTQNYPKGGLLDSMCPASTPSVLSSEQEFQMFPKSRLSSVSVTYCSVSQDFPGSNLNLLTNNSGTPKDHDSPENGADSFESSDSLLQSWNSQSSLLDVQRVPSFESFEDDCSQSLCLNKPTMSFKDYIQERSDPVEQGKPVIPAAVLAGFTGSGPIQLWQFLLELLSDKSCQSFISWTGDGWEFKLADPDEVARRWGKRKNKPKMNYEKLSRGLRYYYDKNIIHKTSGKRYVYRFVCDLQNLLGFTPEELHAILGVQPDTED
# Procedure, shortened: as §1
Sequence,binding signal (FLI1),binding signal (ERG),binding signal (SPI1),binding signal (SPIB),binding signal (ELK3),binding signal (FEV),binding signal (ETV5),binding signal (SPIC),binding signal (ELF4),binding signal (ETV1),binding signal (ETV3L),binding signal (ETV3),binding signal (ETV6),binding signal (ELK1),binding signal (GABPA),binding signal (EHF),binding signal (ERF),binding signal (ETS2)
AGTGCC,"1.06 fold enrichment (6-mer frequency, TF over GST control)","1.01 fold enrichment (6-mer frequency, TF over GST control)","1.32 fold enrichment (6-mer frequency, TF over GST control)","1.01 fold enrichment (6-mer frequency, TF over GST control)","1.05 fold enrichment (6-mer frequency, TF over GST control)","1.04 fold enrichment (6-mer frequency, TF over GST control)","1.03 fold enrichment (6-mer frequency, TF over GST control)","1.19 fold enrichment (6-mer frequency, TF over GST control)","1.01 fold enrichment (6-mer frequency, TF over GST control)","1.04 fold enrichment (6-mer frequency, TF over GST control)","1.07 fold enrichment (6-mer frequency, TF over GST control)","1.05 fold enrichment (6-mer frequency, TF over GST control)","1.16 fold enrichment (6-mer frequency, TF over GST control)",,,,,
ATAGCG,"1.08 fold enrichment (6-mer frequency, TF over GST control)",,"1.07 fold enrichment (6-mer frequency, TF over GST control)",,"1.05 fold enrichment (6-mer frequency, TF over GST control)",,"1.04 fold enrichment (6-mer frequency, TF over GST control)","1.03 fold enrichment (6-mer frequency, TF over GST control)",,,,,,"1.03 fold enrichment (6-mer frequency, TF over GST control)","1.01 fold enrichment (6-mer frequency, TF over GST control)","1.05 fold enrichment (6-mer frequency, TF over GST control)","1.1 fold enrichment (6-mer frequency, TF over GST control)","1 fold enrichment (6-mer frequency, TF over GST control)"
